Experimental data reported in PubChem BioAssay (NCI).
This is part of a sample that, as a whole, favours compounds with a hit. Of some 83,000 tested, about 20% had one in any assay.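 Assay: single dose, 48 h. Readout: percent growth (0 = no net growth; negative = cell death). Active: <10.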 Unmarked numbers belong to inactive results. Active and inactive are the calls of the source.

Key:
Assay in all cases: NCI-60 one-dose screen, 48 h (100 = growth as untreated, 0 = no growth, -100 = all killed)
Settings in all cases: 10 µM unless noted
SR leukemia = system: SR leukemia
RPMI-8226 leukemia = system: RPMI-8226 leukemia
OVCAR-8 ovarian = system: OVCAR-8 ovarian
OVCAR-5 ovarian = system: OVCAR-5 ovarian
OVCAR-4 ovarian = system: OVCAR-4 ovarian
SK-OV-3 ovarian = system: SK-OV-3 ovarian
IGROV1 ovarian = system: IGROV1 ovarian
HS 578T breast = system: HS 578T breast
NCI/ADR-RES ovarian = system: NCI/ADR-RES ovarian
T-47D breast = system: T-47D breast
BT-549 breast = system: BT-549 breast
MDA-MB-435 melanoma = system: MDA-MB-435 melanoma
SW-620 colon = system: SW-620 colon
MCF7 breast = system: MCF7 breast
HCT-116 colon = system: HCT-116 colon
HCC-2998 colon = system: HCC-2998 colon
KM12 colon = system: KM12 colon
MDA-MB-468 breast = system: MDA-MB-468 breast
OVCAR-3 ovarian = system: OVCAR-3 ovarian

Compound	growth (SR leukemia)	growth (RPMI-8226 leukemia)	growth (OVCAR-8 ovarian)	growth (OVCAR-5 ovarian)	growth (OVCAR-4 ovarian)	growth (SK-OV-3 ovarian)	growth (IGROV1 ovarian)	growth (HS 578T breast)	growth (NCI/ADR-RES ovarian)	growth (T-47D breast)	growth (BT-549 breast)	growth (MDA-MB-435 melanoma)	growth (SW-620 colon)	growth (MCF7 breast)	growth (HCT-116 colon)	growth (HCC-2998 colon)	growth (KM12 colon)	growth (MDA-MB-468 breast)	growth (OVCAR-3 ovarian) [%]
O=C(CSc1nnc(-c2ccc(-c3nc4ccccc4[nH]3)cc2)o1)Nc1ccc(Cl)cc1	2.31% (active)	7.96% (active)	-18% (active)	47.1%	45.1%	83.1%	44.4%	63.1%	30%	23.8%	-0.131% (active)	18.4%	-50.5% (active)	7.43% (active)	7.32% (active)	59.6%	22.9%	54.8%	–
Cn1cc(-c2cc(N)n3nc(-c4c[nH]c5ccc(F)cc45)cc3n2)c2cc(Br)cnc21	-23.5% (active)	19.2%	42.8%	74.2%	71.6%	104%	70.7%	86.4%	56%	54.5%	92.6%	78.8%	17.2%	47.1%	-26.9% (active)	13.8%	3.18% (active)	20.7%	–
CCCCCCCCc1ccc(C(=O)Nc2ccc(C)c(OP(=O)(O)O)c2)cc1	81.9%	50.6%	100%	120%	88.9%	115%	110%	91.6%	97.5%	90%	88.9%	102%	103%	88.3%	106%	125%	95.5%	104%	–
N#Cc1c(-c2ccc(F)cc2)nc(SCc2ccc(F)cc2)nc1N1CCNCC1	-2.24% (active)	-47.4% (active)	-84% (active)	0.484% (active)	-8.59% (active)	56.7%	-27.1% (active)	-0.165% (active)	-39% (active)	-66.9% (active)	82.7%	-84.7% (active)	-83.7% (active)	-90.5% (active)	-99.3% (active)	-91% (active)	-81.2% (active)	-72% (active)	–
Nc1nn2c(-c3cc4cc(Br)ccc4oc3=O)ccnc2c1N=Nc1ccccc1	1.69% (active)	75.2%	-14.9% (active)	16.8%	-5.33% (active)	-6.82% (active)	13.1%	-20.7% (active)	-16.7% (active)	29.6%	-45.3% (active)	71.2%	50.7%	20%	3.34% (active)	30.2%	26.1%	46.2%	–
O=C(CSc1nc2sc3c(c2c(=O)n1-c1ccc(Cl)cc1)CCCC3)N/N=C/C=C/c1ccccc1	-23.2% (active)	-0.68% (active)	-51.3% (active)	-38.9% (active)	-31% (active)	-11.2% (active)	-5.52% (active)	-16.9% (active)	-10.7% (active)	-24.5% (active)	-73.7% (active)	-50.1% (active)	-55.5% (active)	12.6%	-13.5% (active)	6.29% (active)	39.9%	-81.6% (active)	–
Nc1nnc(-c2cncc(Br)c2)c(-c2c[nH]c3ccc(Cl)cc23)n1	54.1%	–	89.8%	94.2%	56.2%	103%	68.6%	76.6%	63.5%	34.4%	95.7%	35%	82.8%	75.1%	73.7%	88.8%	74.5%	59.4%	100
CC1=NN(C2=NC(=O)C(CC(=O)Nc3ccccc3C(F)(F)F)S2)C(c2ccc(N(C)C)cc2)C1 (stereo unspecified)	16.5%	25.3%	52.6%	86%	47.5%	80.6%	59.2%	43.8%	62.7%	48%	52.7%	-26.5% (active)	60.5%	23.4%	30.1%	66.2%	39%	3.34% (active)	–
CN(C)c1nc(NCCNS(=O)(=O)c2ccc(C(=O)/C=C/c3ccc(Cl)cc3)cc2)nc(N2CCOCC2)n1	-12.8% (active)	-22.8% (active)	12.8%	55.4%	60%	73.9%	-71.2% (active)	62%	25.5%	10.3%	12.8%	-53.6% (active)	-66.9% (active)	-67% (active)	-95.5% (active)	-94.4% (active)	-76.9% (active)	-83.2% (active)	–
O=C1Nc2ccccc2/C1=C\c1ccc(OCC(=O)c2ccc(Br)cc2)cc1	36.3%	49.2%	69.6%	93.2%	58.2%	101%	78.3%	84.5%	47.8%	46.9%	56.6%	70.5%	78.1%	27.4%	55.4%	85.1%	77.3%	52.4%	–
S=C(Nc1ccccc1)Nc1ccc(OCc2nc3ccc(Cl)cc3[nH]2)cc1	25.9%	66.7%	87.7%	109%	78.3%	97.1%	87.9%	92%	83.7%	51.5%	78.8%	75.2%	73%	24.8%	77.5%	104%	74.7%	12.1%	–
CC(C)CN1C(=O)/C(=C\C(=O)c2cc3ccccc3oc2=O)c2ccccc21	34.6%	85.4%	97.7%	111%	87.3%	104%	87.7%	102%	95.8%	44.7%	111%	98.8%	41%	58.1%	91.2%	118%	103%	32.6%	–
